# In the supplement of paper PMC11417369:
# ± gives the standard deviation of the averaged measurements. In all, about 25,000 sequences were measured (“ln(normalized median fluorescence intensity)”: median about 8.9, highest 2% from about 10 on). The full list was thinned out, with the highest values kept by preference.
# Test system: PfAP2-LT AP2 domain (GST-tagged)
# Assay: gcPBM binding intensity (ln(normalized median fluorescence intensity)); higher = stronger DNA binding
# Outline: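 GST-tagged P. falciparum DNA-binding domains, expressed in E. coli (about 25 μg on average), were applied for 1 h to an Agilent 4 × 180k array of primer-extended double-stranded 36-bp intergenic genomic probes plus negative controls. The binding buffer was 1× PBS with 1% milk, 0.2 mg/ml BSA, 0.5% salmon testes DNA and 0.03% Triton X-100. Bound protein was detected with Alexa488 anti-GST antibody and scanned at 488 nm. Binding intensity is the highest Masliner-normalised natural-log median intensity across replicate spots of either probe orientation.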
row,Sequence,gcPBM binding intensity (ln)
1,AAAATAATAATAGGCACACATATATATATATATATA [CACACA_site2058],9.99 ± 0.21
2,ACCATTTGTAGGTAAACACACATTATTATTAATATC [CACACA_site2635],8.93 ± 0.4
3,CATACACCCATACATACACACATACATATATATATA [CACACA_site8591],9.62 ± 0.15
4,AAAAAAAAAAAAAAGACACACATATATATATATATA [CACACA_site633],10.1 ± 0.13
5,TATTTTAAAAAAAAAAGTACACATAATATATATAAC [XGTACX_site5416],8.57 ± 0.57
6,AATATAAAAAAAAAAAAAAAAAAAAAAAAAAAGACA [CACACA_negctrl_site983],8.66 ± 0.5
7,TTATAATAAAATGAATATATATAATTTAAAATATTT [CACACA_negctrl_site1651],8.27 ± 0.54
8,GTATAATTTTCGTATTCACACAAGAATATACTACAT [CACACA_site4877],8.91 ± 0.45
9,TACGGACATACTAACGGACACACGTAAGAAAAAAAA [CACACA_site602],9.03 ± 0.56
10,AATAATATATATTGTACACACAAAATGGGAAAAAAA [CACACA_site5100],9.1 ± 0.33
11,ATAAGAAGAAGAAAAACACACATATGTAGATATATA [CACACA_site7469],9.01 ± 0.42
12,TATACACCCGGACACACACACATATATATATATATA [CACACA_site5030],10.36 ± 0.028
13,ATAATTGTTTCTTTCTCCTTTTTATTTCATTTTAAA [CACACA_negctrl_site964],8.68 ± 0.41
14,TACCAATAAATGAAGGTGCGTGCTTGCCTTTGCTAT,8.95 ± 0.31
15,AACACGCGCAGACACACACACACACGCACATATATA [CACACA_site7104],10.3 ± 0.28
16,TACACAAGCAGACACACACACATATAGATTTATATA [CACACA_site6715],9.65 ± 0.35
17,TTTTGAAGCTTTAAAACATATATATATATATATATA [CACACA_negctrl_site184],9.75 ± 0.41
18,GAGAAAAATAAATACACACACATAAATAAATACATA [CACACA_site5102],9.74 ± 0.42
19,TATATATATATATATACACACATACAGATATATATT [CACACA_site4629],9.5 ± 0.38
20,TAAATAAAAAGACACACACACATATTTATATTTATA [CACACA_site7135],9.7 ± 0.19
21,CGCATACACAGACACACACACACATATAAATATGTA [CACACA_site6444],9.98 ± 0.47
22,ATATATATATGTGGATGTACATATATCTCTTATTAT [XGTACX_site1748],9.05 ± 0.42
23,ATATATATAAAACACACACACAAAAAAAATAAAGAC [CACACA_site117],10.1 ± 0.28
24,ATATATATATATATATGTACATATTTTATAACTGTA [XGTACX_site5395],9.72 ± 0.35

row,Sequence,gcPBM binding intensity (ln)
1,AAACAAAATGGTAACACACACATATATATATATATA [CACACA_site1939],10.09 ± 0.021
2,CATACATACGGACACACACACATATATATATATATA [CACACA_site5598],10.3 ± 0.15
3,AAAAAAAACACGCGCACACACACACCCACCCACCGA [CACACA_site2206],10.32 ± 0.078
4,CACAGACACGGACACACACACACAAAAAAAAAAAGA [CACACA_site4436],10.1 ± 0.55
5,TAATTATGCAGACACACACACACACGCAACTAAAAA [CACACA_site7253],10 ± 0.3
6,ATATATATTTTAATAACACACATATATTATATTATA [CACACA_site4387],8.7 ± 0.38
7,TATTTTTTTTTTTTTTTTTTTTTTATATATACATAT [CACACA_negctrl_site23],8.61 ± 0.52
8,ACACATACATATACATACACATTGTTTTCATGCATC [XGTACX_negctrl_site126],9.2 ± 0.39
9,TATACATATATATACACACACACATATATATATATA [CACACA_site1299],9.9 ± 0.42
10,AAAATACAGAAACACACACACACACCCATATATATA [CACACA_site3559],10.31 ± 0.014
11,CACACGCACGGACACACACACAAAAAAAAAAAGAAA [CACACA_site6378],9.34 ± 0.58
12,TAAAAGTTAATATAAACACACAAAAATTAATAAATA [CACACA_site6316],8.73 ± 0.45
13,AAAAACAACACAGATAAATTAACACACACACACATA [XGTACX_negctrl_site588],10.1 ± 0.12
14,CCCCATATAATGAACACACACACTCCTCATAATTAA [CACACA_site628],10.33 ± 0.099
15,ATATATATATATATATGTACATATGTATATTTTTTT [XGTACX_site1299],9.77 ± 0.44
16,CACCCATAGAAACACACACACGCATAAAAAAAAAAA [CACACA_site1513],9.56 ± 0.37
17,TGCACGCACAGACACACACACAACTAAAAAATAATG [CACACA_site7250],9.54 ± 0.49
18,AAATTTGGCAAACACACACACACACCCACAGAGACA [CACACA_site4490],10.2 ± 0.13
19,AATAGGATATGGTACATTTTTTGTATACTTTTTGTT [CACACA_negctrl_site1804],8.91 ± 0.47
20,AAAAATAAAAATTGCACACTAAAAAATTACGCACGA [CACACA_site3418],8.94 ± 0.35
21,ATAAAATTATATACTCGTACACAAAAAAAAAAAATA [XGTACX_site6035],8.77 ± 0.47
22,AAAAAAAAAAGACACACACACACATACACATACATA [CACACA_site7362],9.97 ± 0.071
23,ATATTTTCCCTTTATAGGAGCACAAAAATTAAATGT [CACACA_negctrl_site1114],8.46 ± 0.35
24,TACACAAGAAAATTCACACACACACCCATATATATA [CACACA_site3879],10.12 ± 0.092

row,Sequence,gcPBM binding intensity (ln)
1,TATAATCATATATACACACACATATATATATATATA [CACACA_site2168],9.805 ± 0.05
2,AAAAAAAAAAAAAACACACATACATACATACATATA [CACACA_site4121],9.13 ± 0.38
3,TAAAAAAAAAAAAATACACACACACCGATATATATA [CACACA_site8498],9.76 ± 0.19
4,AAAAAAAAAAAACACACACACACATACACATACATA [CACACA_site2858],10.1 ± 0.22
5,AAAAATATGCTTCCATGTACTTAAAAAAAAAATTTA [XGTACX_site3617],8.34 ± 0.47
6,TGAACTCATAGGAAAACACACATATGTGCAATATAT [CACACA_site6231],9.12 ± 0.36
7,TATTAATTTTTATACGCATGTGTATAGTAATATATA [TGCATGCA_site1010],8.66 ± 0.37
8,AATACATACAGACACACACACACATATATATATATA [CACACA_site3558],10.36 ± 0.014
9,AATGAAATAAATAAGGGTACACATAAATATATATAT [XGTACX_site7006],9.04 ± 0.43
10,AACTCACGAGGACACACACACATATATATATATATA [CACACA_site4711],10.38 ± 0.035
11,CAAAAGAAGGTAAACACACACACACCCATACAAAAA [CACACA_site3765],10.1 ± 0.43
12,AAGAAAAGAAACAAAAAAAAAAAGAAATAAAAGGAA [TGCATGCA_negctrl_site171],8.61 ± 0.62
13,AGATATAAGAAAAGCACACACACACTAGAAAAAAAA [CACACA_site5559],9.92 ± 0.33
14,GGTCATCATCGGTATTGTACAAAAATGTGAAAATTA [XGTACX_site639],8.73 ± 0.48
15,TATATATACATATACACACACACACCGATATATATA [CACACA_site8706],9.9 ± 0.29
16,TTCTGAACAAAATTATATATTTATTTTTATTTTCAT [CACACA_negctrl_site422],8.48 ± 0.5
17,AATAATATATTTAGGGGTACATAATAATATATTTTA [XGTACX_site8366],8.66 ± 0.3
18,AAATTGTCAAAACACGCACACACATATACATAATAA [CACACA_site1743],9.62 ± 0.36
19,AATAAATAAATACATCTCAGTATATAAACAAACAAA [CACACA_negctrl_site1604],8.89 ± 0.51
20,AAAAAAAAAAAACACACACACACACCGAAATATATA [CACACA_site4261],9.99 ± 0.33
21,CATACAGACGAACACACACACATATAAATATAAATA [CACACA_site6443],9.7 ± 0.38
22,TAATAATACCCAAGCACACACACACCCATATATATA [CACACA_site4831],10.1 ± 0.33
23,CCCCCCGTGTTATATACACACATAATCAAATAAAAT [CACACA_site4111],11.1 ± 0.44
24,AAAAAAACATAAAATACACACAACCTTAAGAATGTA [CACACA_site3293],9.12 ± 0.38

row,Sequence,gcPBM binding intensity (ln)
1,TTATGAATACTTCAAGTGCATTTATTTTATATGACA,8.63 ± 0.48
2,TGAACACGCACAAATACACACAAAAAAAATAAATAA [CACACA_site6257],9.31 ± 0.49
3,ATTTATATATTGCCCACACACATGTGATTATTTATA [CACACA_site1714],9.28 ± 0.46
4,TCTTTATTATTCGCCACACACATATAAATATAAATA [CACACA_site7441],8.93 ± 0.4
5,GATCTACATGAAAGGACACACAAATATATATATATA [CACACA_site84],9.62 ± 0.35
6,AACACGCACAGACACACACACAAAAATGATTAAAAA [CACACA_site7195],9.71 ± 0.61
7,TATAAACACCCATATAAACACACATATAAACCAACA [CACACA_site8790],9.31 ± 0.28
8,ATTTTTTTGGAATTCACACACAAAAAAAAAAATAAA [CACACA_site2081],8.79 ± 0.47
9,CAAAAAATGAAACACACACACACACCCATAAATAAA [CACACA_site1231],10.12 ± 0.035
10,AGGAATATAAAGTGCACACATAATTTGGGGGCAAAA [CACACA_site258],9.25 ± 0.44
11,TAAATAAATAAAAAAACACACATATAAATATAAATA [CACACA_site7815],8.9 ± 0.52
12,TTATTATTAAGACACACACACAAAAAAAAAAAAAAA [CACACA_site6805],9.26 ± 0.46
13,AACATATAAAAATGTGCACACACACCCATATATATA [CACACA_site1525],9.79 ± 0.3
14,ATGGACATTTTATAAATCACAATGGATATTTTATAA [CACACA_negctrl_site1830],8.41 ± 0.42
15,CATTATAAGAAACACACACACATATATATATATATA [CACACA_site1051],10.2 ± 0.25
16,TATACATATATATATATATATAGATATATTCACGTG [XGTACX_negctrl_site265],9.31 ± 0.21
17,ATTAATAAATAAATGACACACACACCCACAAAAAAA [CACACA_site8839],9.9 ± 0.12
18,TATTGCCCTTGACACACACACATATAAATAAATATA [CACACA_site7220],9.34 ± 0.44
19,TATATATAATATTTTTCACACACCATTTCCTTAAAC [CACACA_site1341],9.04 ± 0.29
20,TCAAAGCACAGATACACACACATATATATATATATA [CACACA_site287],10.18 ± 0.014
21,AAAAAATTAGATTATGCACACACACTAATAAATAAT [CACACA_site8604],9.38 ± 0.32
